Data on five compounds can be found in PubChem BioAssay.

Experiment [1] can be described thus: yeast TOR pathway RPL19A-GFP modulators, primary screen, cell-based, S. cerevisiae, multiplex flow cytometry (AID 1862; in the data active = percent of DMSO control GFP below about 86%;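 note: lower values mimic rapamycin by blocking the RPL19A rise seen in DMSO cells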). As to conditions: S. cerevisiae RPL19A-GFP strain, flow cytometry fluorescence, 3 h; at 10 µM; stronger effect = lower value. (In general: In flow cytometry, cells or beads pass a laser one at a time.)
Experiment [2] is described as follows: modulators of MEP2-GFP levels in yeast, primary screen, S. cerevisiae, multiplex flow cytometry (AID 1867;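 active = GFP response, as percent of the DMSO control, above the screen-wide mean plus 3 SD, about 139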;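 note: median GFP channel fluorescence of barcode-gated MEP2-GFP cells measured by flow cytometry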). The settings on record: S. cerevisiae MEP2-GFP strain, 3 h, at 10 µM, stronger effect = higher value, 100% means same as DMSO wells.
Experiment [3] can be described thus: modulators of CIT2-GFP expression in yeast, primary screen, S. cerevisiae, GFP fusion, multiplex flow cytometry (AID 1870;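 active = percent response above a set limit, the screen-wide mean plus 3 SD, cut at about 130% in these data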;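 note: barcoded CIT2-GFP strain pooled with four other GFP strains with rapamycin as positive control; median GFP fluorescence per well over plate mean of DMSO wells so 100% = DMSO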). The settings on record: 3 h, at 10 µM, stronger effect = higher value.
Experiment [4] is described as follows: modulators of LAP4-GFP expression in yeast, primary screen, S. cerevisiae, multiplex flow cytometry (AID 1873;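 active = GFP signal, as percent of the solvent control, above the screen mean plus 3 SD, about 149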). The settings on record: 3 h, at 10 µM, stronger effect = higher value.
Experiment [5] can be described thus: modulators of AGP1-GFP expression in yeast TOR pathway, primary screen, cell-based, multiplex flow cytometry, S. cerevisiae (AID 1887;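 active = GFP signal above the screen-wide mean plus 3 SD, that is over about 124.5% of the solvent control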;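 note: AGP1-GFP fusion strain of S. cerevisiae within a five-strain barcoded multiplex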). As to conditions: 3 h, at 10 µM, stronger effect = higher value.
Experiment [6] in a line: inhibitors of CD8+ T cell-vesicle binding, pilot screen, LFA-1/ICAM-1 modulator project, MLPCN validation set, flow cytometry (AID 2523;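 active = response below a set limit, under 55% cells CD8-positive and vesicle-bound, and CD8 cells' 90th-percentile brightness under 279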;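 for vesicle binding response: mean PE anti-B7-1 fluorescence of CD8+ cells relative to row control; 100% = QL9-loaded vesicles with DMSO vehicle in the same plate row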). As to conditions: 2C mouse CD8+ T cells, at 7 µM, stronger effect = lower value; double positive events: measured here: CD8+/vesicle+ event percentage.
For experiment [7], the target named is Integrin beta-1 (Homo sapiens) + Integrin alpha-4 (Homo sapiens) (UniProt P13612+P05556). The experiment can be described thus: inhibition of HUTS-21 binding to VLA-4, pilot screen, VLA-4 allosteric modulator project, U937 cells, HUTS-21 mAb, flow cytometry, validation set (AID 2674;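 active = inhibition above 50%, about 3 SD of the validation set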;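 note: antibody binding induced by the VLA-4 ligand LDV present at three times its Kd; 0% = LDV ligand with antibody and no compound and 100% = antibody without LDV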). As to conditions: HUTS-21 LIBS mAb binding, at 6.7 µM, stronger effect = higher value, binding induced by LDV ligand.
Sequence of Integrin beta-1 (Homo sapiens) + Integrin alpha-4 (Homo sapiens) (P05556 whole entry, looked up): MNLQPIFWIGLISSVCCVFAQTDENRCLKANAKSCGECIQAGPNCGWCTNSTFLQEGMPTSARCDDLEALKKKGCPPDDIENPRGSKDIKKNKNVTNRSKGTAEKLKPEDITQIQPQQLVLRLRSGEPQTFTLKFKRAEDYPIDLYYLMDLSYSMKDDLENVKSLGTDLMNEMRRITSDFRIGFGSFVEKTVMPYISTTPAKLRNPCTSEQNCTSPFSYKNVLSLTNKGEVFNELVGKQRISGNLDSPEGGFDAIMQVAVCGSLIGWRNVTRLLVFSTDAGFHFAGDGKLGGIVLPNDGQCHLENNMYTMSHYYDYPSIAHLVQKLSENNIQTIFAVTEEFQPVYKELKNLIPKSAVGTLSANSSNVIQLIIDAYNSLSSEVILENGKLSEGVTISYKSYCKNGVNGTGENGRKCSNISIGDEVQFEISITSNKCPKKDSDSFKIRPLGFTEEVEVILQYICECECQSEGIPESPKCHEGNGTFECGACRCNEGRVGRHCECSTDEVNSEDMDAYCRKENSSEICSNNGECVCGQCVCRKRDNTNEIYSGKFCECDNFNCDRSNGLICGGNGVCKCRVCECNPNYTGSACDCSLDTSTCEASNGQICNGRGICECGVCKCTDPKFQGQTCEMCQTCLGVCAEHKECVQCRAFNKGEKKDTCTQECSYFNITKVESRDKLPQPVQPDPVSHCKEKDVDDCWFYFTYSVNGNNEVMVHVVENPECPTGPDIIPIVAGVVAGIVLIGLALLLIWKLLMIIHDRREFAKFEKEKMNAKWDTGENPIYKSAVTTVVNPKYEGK
Sequence of Integrin beta-1 (Homo sapiens) + Integrin alpha-4 (Homo sapiens) (P13612 whole entry, looked up): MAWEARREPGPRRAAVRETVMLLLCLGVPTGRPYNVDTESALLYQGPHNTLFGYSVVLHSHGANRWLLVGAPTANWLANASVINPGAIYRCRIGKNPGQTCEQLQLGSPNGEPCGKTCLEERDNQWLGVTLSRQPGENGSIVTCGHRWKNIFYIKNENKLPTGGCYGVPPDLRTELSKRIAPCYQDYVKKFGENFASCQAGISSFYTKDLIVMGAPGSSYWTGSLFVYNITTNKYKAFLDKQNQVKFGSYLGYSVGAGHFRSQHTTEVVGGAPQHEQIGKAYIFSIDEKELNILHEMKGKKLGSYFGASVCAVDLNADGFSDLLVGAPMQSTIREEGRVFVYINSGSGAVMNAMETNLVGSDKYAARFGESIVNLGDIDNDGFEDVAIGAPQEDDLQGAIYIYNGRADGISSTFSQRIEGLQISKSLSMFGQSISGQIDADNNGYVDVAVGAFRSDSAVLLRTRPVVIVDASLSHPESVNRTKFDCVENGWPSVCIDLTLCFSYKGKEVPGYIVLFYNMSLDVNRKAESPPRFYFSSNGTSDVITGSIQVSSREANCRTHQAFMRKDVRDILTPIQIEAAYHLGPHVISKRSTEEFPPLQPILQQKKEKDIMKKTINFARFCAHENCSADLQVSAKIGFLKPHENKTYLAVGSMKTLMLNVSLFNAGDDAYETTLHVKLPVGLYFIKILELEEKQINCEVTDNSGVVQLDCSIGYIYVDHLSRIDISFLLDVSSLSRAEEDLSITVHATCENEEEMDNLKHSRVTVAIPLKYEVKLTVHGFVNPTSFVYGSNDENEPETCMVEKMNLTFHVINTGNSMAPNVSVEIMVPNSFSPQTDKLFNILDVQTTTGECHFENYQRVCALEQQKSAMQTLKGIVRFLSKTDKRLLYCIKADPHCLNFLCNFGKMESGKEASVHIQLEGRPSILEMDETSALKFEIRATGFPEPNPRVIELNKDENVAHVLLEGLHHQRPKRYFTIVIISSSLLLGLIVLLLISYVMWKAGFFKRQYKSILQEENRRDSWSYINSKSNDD

Experiment [8] can be described thus: superoxide lowering in aged yeast cells, pilot screen, validation compound set (AID 2706;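 active = superoxide response below 65% of plate, a cut near 3 SD across the whole screen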;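 note: yeast exposed to compound for one week at 30 degrees C before staining; 100% = mean of all compound wells on the same plate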). The settings on record: S. cerevisiae aging, superoxide DHE fluorescence; at 10 µM, stronger effect = lower value.
In experiment [9] the target is Beta-adrenergic receptor kinase 1 (Homo sapiens) (UniProt P25098). The experiment can be described thus: GRK2 binders displacing RNA aptamer, biochemical, validation, human GRK2, bead flow cytometry (AID 488806;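 active = aptamer binding inhibition above 30%, about 3 SD of noise from non-fluorescent compounds; inactive = inhibition at or below 30%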). The settings on record: bead-bound GRK2, FAM-aptamer displacement, at 10 µM, stronger effect = higher value.
Sequence of Beta-adrenergic receptor kinase 1 (Homo sapiens) (P25098 whole entry, looked up): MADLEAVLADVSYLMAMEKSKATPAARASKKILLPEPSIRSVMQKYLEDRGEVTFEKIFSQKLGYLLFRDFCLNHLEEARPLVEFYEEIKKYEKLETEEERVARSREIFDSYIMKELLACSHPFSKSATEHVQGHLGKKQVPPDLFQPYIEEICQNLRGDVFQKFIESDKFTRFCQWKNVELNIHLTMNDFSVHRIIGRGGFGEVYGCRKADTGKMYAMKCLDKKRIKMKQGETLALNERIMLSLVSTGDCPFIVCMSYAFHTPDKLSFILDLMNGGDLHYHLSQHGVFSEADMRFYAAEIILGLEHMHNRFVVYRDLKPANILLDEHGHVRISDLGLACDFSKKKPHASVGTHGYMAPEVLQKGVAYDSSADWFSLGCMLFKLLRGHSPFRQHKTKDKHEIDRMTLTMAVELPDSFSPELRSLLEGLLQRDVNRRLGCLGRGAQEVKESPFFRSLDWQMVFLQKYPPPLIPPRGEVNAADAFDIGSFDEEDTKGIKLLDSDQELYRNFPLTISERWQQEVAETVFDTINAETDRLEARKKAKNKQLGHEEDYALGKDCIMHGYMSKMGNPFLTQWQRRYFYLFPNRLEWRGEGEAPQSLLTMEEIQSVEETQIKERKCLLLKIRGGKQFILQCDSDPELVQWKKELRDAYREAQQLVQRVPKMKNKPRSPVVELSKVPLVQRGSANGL
The target of experiment [10] is AP-2 complex subunit beta (Homo sapiens) (UniProt P63010). The experiment can be described thus: inhibitors of arrestin peptide binding to AP2, pilot screen, biochemical, validation set, GST-AP2 beads, flow cytometry (AID 504541).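 Note: AP2 carries R879A mutation and is captured from E. coli lysate; bead-bound FITC arrestin peptide fluorescence measuring arrestin peptide binding to AP2; 0% = DMSO wells and 100% = excess unlabeled arrestin peptide control.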 As to conditions: FITC arrestin peptide, at 10 µM, stronger effect = higher value, AP2 beta2 appendage fragment, R879A mutant.
Sequence of AP-2 complex subunit beta (Homo sapiens) (P63010 whole entry, looked up, the tested form may be a part, one chain of several): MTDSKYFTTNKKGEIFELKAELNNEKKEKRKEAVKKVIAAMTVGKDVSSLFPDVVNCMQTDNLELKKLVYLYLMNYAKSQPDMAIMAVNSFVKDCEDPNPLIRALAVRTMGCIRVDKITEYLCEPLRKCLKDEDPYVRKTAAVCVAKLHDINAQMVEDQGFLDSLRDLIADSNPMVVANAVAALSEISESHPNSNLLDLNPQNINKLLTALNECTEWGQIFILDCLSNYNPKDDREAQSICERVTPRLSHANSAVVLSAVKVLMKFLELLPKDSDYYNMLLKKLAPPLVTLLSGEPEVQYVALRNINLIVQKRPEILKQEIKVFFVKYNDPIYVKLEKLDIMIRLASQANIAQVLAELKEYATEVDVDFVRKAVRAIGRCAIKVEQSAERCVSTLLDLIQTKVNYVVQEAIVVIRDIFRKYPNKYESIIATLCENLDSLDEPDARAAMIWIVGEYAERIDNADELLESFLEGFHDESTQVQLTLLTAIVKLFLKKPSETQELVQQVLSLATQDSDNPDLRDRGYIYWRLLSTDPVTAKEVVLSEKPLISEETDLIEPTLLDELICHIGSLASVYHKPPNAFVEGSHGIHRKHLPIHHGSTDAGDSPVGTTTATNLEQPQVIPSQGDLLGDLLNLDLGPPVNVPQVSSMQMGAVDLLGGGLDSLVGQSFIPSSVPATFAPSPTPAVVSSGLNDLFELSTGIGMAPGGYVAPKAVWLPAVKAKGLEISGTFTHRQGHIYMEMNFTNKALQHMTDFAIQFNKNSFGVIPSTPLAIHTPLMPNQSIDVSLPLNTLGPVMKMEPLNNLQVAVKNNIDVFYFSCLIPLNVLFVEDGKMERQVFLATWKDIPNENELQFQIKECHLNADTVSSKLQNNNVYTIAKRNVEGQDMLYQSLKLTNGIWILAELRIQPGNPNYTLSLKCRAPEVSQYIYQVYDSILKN
A short description of experiment [11]: yeast V-ATPase proton transport modulators, S. cerevisiae, pHLuorin, HTS validation (AID 504600; in the data active = response above about 15%;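 note: plate controls were DMSO for no effect and reference compound for full effect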). The settings on record: S. cerevisiae pHLuorin cytosolic pH, at 10 µM, stronger effect = higher value.
Experiment [12] deals with anti-desmoglein-3 scFv antibody binding to human DSG3. The experiment can be described thus: inhibitors of anti-DSG3 scFv binding to DSG3, pilot screen, biochemical, validation compound set, bead-based, flow cytometry (AID 588368;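 active = binding below the plate cutoff, the plate median minus 3 SD, with a reading above zero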;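 note: signal is the median channel fluorescence of bead-bound GFP antibody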). As to conditions: Protein G beads, DSG3-Fc, scFv-GFP binding, at 10 µM, stronger effect = lower value.
The nature of experiment [13]: inhibitors of fungal efflux pumps CDR1, CDR2, MDR1, pilot screen, validation compound set, multiplex, phenotypic (AID 588506;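 active = efflux inhibition above 0.42, the validation set average plus 4 SD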;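 note: Nile Red retained in cells so higher fluorescence means more efflux inhibition; 0 = negative control wells and 1 = enniatin B 25 µM full block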). As to conditions: S. cerevisiae pump-expressing triplex, Nile Red efflux flow cytometry; at 10 µM; stronger effect = higher value; the pumps come from Candida albicans.
Experiment [14] has as its target ATP-binding cassette sub-family B member 6 (Homo sapiens) (UniProt Q9NP58). The experiment can be described thus: ABCB6 transporter inhibitors, pilot screen, K562-ABCB6 cells, flow cytometry, validation set (AID 588550;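 active = inhibition above the screen-wide mean plus 3 SD, about 51%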;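 note: 0% = DMSO wells and 100% = benzethonium chloride 70 µM positive control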). The settings on record: K562-ABCB6 porphyrin accumulation, 1 h, at 10 µM, stronger effect = higher value.
Experiment [15] in a line: promoters of myeloid differentiation in arrested cells, primary screen, cell-based, GFP/MAC1 double positive, flow cytometry, validation set (AID 588685;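 active = differentiation response of at least 50%, scaled between solvent and reference control, from cells with both markers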;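 note: compound exposure lasts four days before antibody staining and flow analysis; 0% = DMSO wells and 100% = 5 µM fulvestrant positive control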). The settings on record: ER-HoxA9 marrow cells, stronger effect = higher value, normalized: vehicle 0, fulvestrant 100.

SMILES strings stand for the structures. Inconclusive results are not listed. The source made the active and inactive calls.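 Rule for the calls, unless noted: active = inhibition above 54%, about 3 SD of non-fluorescent compounds; inactive = the rest.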

Sequence of ATP-binding cassette sub-family B member 6 (Homo sapiens) (Q9NP58 whole entry, looked up): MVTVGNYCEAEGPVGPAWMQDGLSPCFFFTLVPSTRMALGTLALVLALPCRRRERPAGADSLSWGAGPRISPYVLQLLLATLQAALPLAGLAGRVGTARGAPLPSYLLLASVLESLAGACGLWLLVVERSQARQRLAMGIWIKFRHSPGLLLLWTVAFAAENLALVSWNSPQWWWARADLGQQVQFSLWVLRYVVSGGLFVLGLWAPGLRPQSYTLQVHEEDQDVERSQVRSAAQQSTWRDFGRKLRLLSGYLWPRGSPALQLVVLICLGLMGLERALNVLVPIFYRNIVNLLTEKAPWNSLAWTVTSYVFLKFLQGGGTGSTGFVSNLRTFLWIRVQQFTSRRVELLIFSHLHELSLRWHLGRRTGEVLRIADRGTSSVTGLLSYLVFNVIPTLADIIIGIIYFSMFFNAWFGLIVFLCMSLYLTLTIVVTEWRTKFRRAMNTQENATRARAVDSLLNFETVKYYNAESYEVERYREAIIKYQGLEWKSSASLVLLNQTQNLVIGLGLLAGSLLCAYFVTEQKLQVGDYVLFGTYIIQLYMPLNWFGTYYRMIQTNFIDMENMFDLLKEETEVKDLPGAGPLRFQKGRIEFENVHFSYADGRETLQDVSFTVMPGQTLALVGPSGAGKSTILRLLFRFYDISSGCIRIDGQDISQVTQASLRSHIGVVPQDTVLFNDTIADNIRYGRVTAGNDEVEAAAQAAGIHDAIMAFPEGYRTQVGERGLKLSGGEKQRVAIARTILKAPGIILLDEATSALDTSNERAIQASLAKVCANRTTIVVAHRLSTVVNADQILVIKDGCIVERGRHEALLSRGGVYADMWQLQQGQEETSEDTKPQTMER

By inhibition is commonly meant the drop in the measured response relative to a control, in per cent. As for `O=[N+]([O-])c1cc(/C=N/n2cnnc2)ccc1N1CCCC1`, the percent of DMSO control GFP in experiment [1] was 100% (inactive). In addition, the results for the GFP response vs DMSO in experiment [2] and in experiment [4] were 99.9% (inactive) and 95.4% (inactive), respectively. In experiment [3], the percent response of DMSO control is 97.9% (inactive). Moreover, the GFP response, % of DMSO in experiment [5] was 101% (inactive). The compound further returned a double positive events in [6] of 60.8%. For the same compound, the vesicle binding response in experiment [6] was 182% (inactive). The results for the inhibition in experiment [7], in experiment [10] and in experiment [14] were 10.9% (inactive), 5.45% (inactive) and 3% (inactive), respectively. The superoxide response (% of plate) in [8] is 105% (inactive). For the same compound, the aptamer binding inhibition in experiment [9] is 6% (inactive). In experiment [11], the response was -0.97% (inactive). Moreover, the binding (% of control) in experiment [12] is 96.4% (inactive). Moreover, in experiment [13], the efflux inhibition (fraction of control) was -0.43 (inactive). Besides, the differentiation response in experiment [15] is -8.27% (inactive).

As to `O=C1C=CC(=O)C(C2=C3C(=O)N(CCc4ccccc4)CC(=O)N3CCC2)=C1`, the percent of DMSO control GFP in experiment [1] was 106% (inactive). The GFP response vs DMSO was 103% (inactive) in experiment [2] and 94.3% (inactive) in [4]. Further, in experiment [3], the percent response of DMSO control was 102% (inactive). For the same compound, the GFP response, % of DMSO in experiment [5] is 104% (inactive). The double positive events in experiment [6] stood at 42.5%. For the same compound, the vesicle binding response in experiment [6] is 92.7% (inactive). For the same compound, the inhibition in [7] is -30.1% (inactive); in experiment [10], 12% (inactive); in experiment [14], 8% (inactive). Besides, the superoxide response (% of plate) in experiment [8] is 115% (inactive). The aptamer binding inhibition in experiment [9] was 3% (inactive). Moreover, the response in experiment [11] was -0.59% (inactive). Moreover, the binding (% of control) in experiment [12] was 101% (inactive). In addition, in experiment [13], the efflux inhibition (fraction of control) was -0.28 (inactive). In experiment [15], the differentiation response is -18% (inactive).

Turning to `CCNC(=S)Nc1ccc(OC(F)(F)F)cc1`, the percent of DMSO control GFP in [1] was 105% (inactive). The GFP response vs DMSO in experiment [2] was 107% (inactive); in [4] it was 103% (inactive). Moreover, the percent response of DMSO control in [3] is 102% (inactive). The GFP response, % of DMSO in experiment [5] was 98.7% (inactive). Besides, in [6], the double positive events was determined as 60.6%. The vesicle binding response in experiment [6] is 166% (inactive). The inhibition was -1.17% (inactive) in experiment [7], 43.4% (inactive) in experiment [10] and -3% (inactive) in experiment [14]. Besides, in experiment [8], the superoxide response (% of plate) is 93.5% (inactive). Also, the aptamer binding inhibition in [9] is 1% (inactive). Moreover, the response in experiment [11] was -22.5% (inactive). In addition, the binding (% of control) in experiment [12] is 101% (inactive). The efflux inhibition (fraction of control) in experiment [13] is -0.05 (inactive). The differentiation response in experiment [15] is 11.1% (inactive).

In the case of `COC1=CC(=O)CC(C)C12Oc1c(Cl)c(OC)cc(OC)c1C2=O` (stereo not given), the percent of DMSO control GFP in [1] is 105% (inactive). Besides, the GFP response vs DMSO in [2] is 99.9% (inactive); in experiment [4], 103% (inactive). Further, the percent response of DMSO control in experiment [3] is 107% (inactive). The GFP response, % of DMSO in experiment [5] was 98.7% (inactive). In addition, in [6], the double positive events amounted to 42.3%. In addition, in experiment [6], the vesicle binding response was 131% (inactive). For the same compound, the results for the inhibition in [7], in experiment [10] and in [14] were 8.15% (inactive), 14.5% (inactive) and 8% (inactive), respectively. Moreover, the superoxide response (% of plate) in experiment [8] was 97.4% (inactive). In addition, the aptamer binding inhibition in experiment [9] was -1% (inactive). Moreover, in experiment [11], the response is 0.18% (inactive). Further, the binding (% of control) in experiment [12] is 95.9% (inactive). For the same compound, in [13], the efflux inhibition (fraction of control) was -0.09 (inactive). Besides, the differentiation response in experiment [15] was -14.7% (inactive).

For `CCCOc1ccc(-c2cc(C(=O)NCC3CCCO3)c3ccccc3n2)cc1` (stereo not given), the percent of DMSO control GFP in experiment [1] is 99.5% (inactive). Besides, the GFP response vs DMSO is 102% (inactive) in experiment [2] and 105% (inactive) in experiment [4]. Besides, the percent response of DMSO control in experiment [3] is 91% (inactive). In addition, the GFP response, % of DMSO in [5] is 84.4% (inactive). The double positive events in experiment [6] stood at 55.9%. The vesicle binding response in [6] is 199% (inactive). Further, the inhibition is 13.8% (inactive) in experiment [7], -3.49% (inactive) in experiment [10] and 12% (inactive) in experiment [14]. The superoxide response (% of plate) in experiment [8] is 91.2% (inactive). Besides, the aptamer binding inhibition in experiment [9] was 1% (inactive). Also, the response in experiment [11] is 6.44% (inactive). The binding (% of control) in experiment [12] is 97.3% (inactive). Also, the efflux inhibition (fraction of control) in experiment [13] was 0.18 (inactive). Also, in experiment [15], the differentiation response was 7.87% (inactive).
